Source: PubChem (The Scripps Research Institute Molecular Screening Center)
FBW7 activator = FBW7 E3 ligase activators, primary screen, biochemical, AlphaScreen, human; F-box/WD repeat-containing protein 7 (Homo sapiens), Q969H0; AlphaScreen FBW7–phospho-cyclin E peptide binding, activator screen; normalized activity (activation), % at 26.1 µM; 650,000 tested, 0.13% active; AID 1259310, 2017; in the data active means normalized activity above about 1.9%;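 further: purified mutant Fbw7 with reduced substrate affinity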
TEAD-YAP block = TEAD-YAP interaction inhibition, primary screen, TEAD-YAP interaction inhibitor project, luminescence, HEK-TIYL cells; 640,000 tested, 1.4% active; TEAD-Gal4/YAP UAS-luciferase luminescence; inhibition, % at 9.12 µM; in the data active means inhibition above about 32%
GPR151 ag = activators of human GPR151, primary screen, cell-based, PathHunter beta-arrestin, luminescence. 650,000 tested, 1% active. PathHunter beta-arrestin GPR151 cells. activation, % at 11.2 µM. AID 1508602, 2020; in the data active means activation above about 4.9%
Target sequence (Q8TDV0 whole entry, looked up): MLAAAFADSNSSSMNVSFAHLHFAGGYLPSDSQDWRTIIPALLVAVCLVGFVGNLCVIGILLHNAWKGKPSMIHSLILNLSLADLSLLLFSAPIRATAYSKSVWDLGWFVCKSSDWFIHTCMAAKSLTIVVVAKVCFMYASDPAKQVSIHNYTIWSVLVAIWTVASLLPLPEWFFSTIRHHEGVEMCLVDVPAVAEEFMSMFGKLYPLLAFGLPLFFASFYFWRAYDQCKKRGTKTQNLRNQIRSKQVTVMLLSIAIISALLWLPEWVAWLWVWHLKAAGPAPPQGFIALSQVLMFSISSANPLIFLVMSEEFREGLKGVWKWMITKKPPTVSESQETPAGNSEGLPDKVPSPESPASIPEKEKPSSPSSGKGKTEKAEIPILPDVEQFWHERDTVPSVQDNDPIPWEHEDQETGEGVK
MITF inh = MITF inhibitors, primary screen, biochemical, AlphaScreen, human; AID 1259374, 2018; inhibition, % at 2.6 µM; AlphaScreen MITF homodimerization, bead proximity signal; Microphthalmia-associated transcription factor (Homo sapiens), O75030; 650,000 tested, 0.91% active; in the data active means inhibition above about 50%
A number is an active result. Shown are actives, neighbours in structure and some others; about 3.5% of the full set was active somewhere.

What do the screens show for `COc1cccc(-c2nn(C)c3sc(C(=O)N4CCN(c5ccccn5)CC4)cc23)c1`?
FBW7 activator: inactive; TEAD-YAP block: 35; GPR151 ag: inactive; MITF inh: inactive

Results for CCn1c(SCC(=O)Nc2cccc([N+](=O)[O-])c2)nnc1-c1ccccc1O ?
FBW7 activator: inactive; TEAD-YAP block: 32; GPR151 ag: inactive; MITF inh: inactive

Results for COc1ccc(C(=O)NC2C3CC4CC(C3)CC2C4)cc1Cl (stereo not drawn) ?
FBW7 activator: inactive; TEAD-YAP block: inactive; GPR151 ag: inactive; MITF inh: inactive

How did COc1ccc(CCNc2nc(Nc3ccc(N4CCOCC4)cc3)ncc2C)cc1 do in these assays?
FBW7 activator: inactive; TEAD-YAP block: 64.0; GPR151 ag: inactive; MITF inh: inactive

Results for CC1CCN(c2ncnc(N)c2[N+](=O)[O-])CC1 ?
FBW7 activator: inactive; TEAD-YAP block: inactive; GPR151 ag: inactive; MITF inh: inactive

Results for CC1=C(C(=O)OCc2ccc3c(c2)OCO3)C(c2ccc([N+](=O)[O-])cc2)NC(=O)N1 (stereo not drawn) ?
FBW7 activator: inactive; TEAD-YAP block: 76.1; GPR151 ag: inactive; MITF inh: inactive

Results for FC(F)(F)c1cccc(CNc2ccnc(Nc3ccc(-n4ccnc4)cc3)n2)c1 ?
FBW7 activator: inactive; TEAD-YAP block: 36; GPR151 ag: inactive; MITF inh: inactive

What do the screens show for `FC(F)(F)c1ccc(Cn2cnc3c(NCCOc4ccccc4)nc(-c4ccc(N5CCOCC5)nc4)nc32)cc1`?
FBW7 activator: 2.0; TEAD-YAP block: inactive; GPR151 ag: inactive; MITF inh: inactive

How did CCOC(=O)N1CCc2c(sc(NC(=O)Cc3cccc4ccccc34)c2C(N)=O)C1 do in these assays?
FBW7 activator: inactive; TEAD-YAP block: inactive; GPR151 ag: inactive; MITF inh: inactive

Results for CCCOc1ccc(C2C(C(=O)OC(C)C)=C(C)NC3=C2C(=O)CC(c2ccc(OC)cc2)C3)cc1 (stereo not drawn) ?
FBW7 activator: inactive; TEAD-YAP block: inactive; GPR151 ag: inactive; MITF inh: inactive

What do the screens show for `O=C(CS(=O)(=O)c1ccccc1)Nc1nc(-c2ccc3ccccc3c2)cs1`?
FBW7 activator: inactive; TEAD-YAP block: inactive; GPR151 ag: inactive; MITF inh: inactive

Results for CCC(=O)NC(c1ccccc1Cl)c1cc([N+](=O)[O-])c2cccnc2c1O (stereo not drawn) ?
FBW7 activator: inactive; TEAD-YAP block: inactive; GPR151 ag: inactive; MITF inh: 71.9

What do the screens show for `CCc1ccc(OCC(=O)Nc2nccs2)c(Br)c1`?
FBW7 activator: inactive; TEAD-YAP block: 95; GPR151 ag: inactive; MITF inh: inactive

What do the screens show for `COc1cccc(C2(O)CSC3=C(C#N)C(c4cccc(F)c4)CC(=O)N32)c1` (stereo not drawn)?
FBW7 activator: inactive; TEAD-YAP block: 48; GPR151 ag: inactive; MITF inh: inactive

Results for CC(=O)c1cccc(-c2nc(N)c3ncn(C4CCCCC4)c3n2)c1 ?
FBW7 activator: inactive; TEAD-YAP block: inactive; GPR151 ag: inactive; MITF inh: inactive

How did CCN(CC)C(=O)C1CCCN(c2ccc([N+](=O)[O-])cc2[N+](=O)[O-])C1 (stereo not drawn) do in these assays?
FBW7 activator: inactive; TEAD-YAP block: inactive; GPR151 ag: inactive; MITF inh: inactive

How did COc1ccc(-c2ncc(C(N)=O)s2)cc1 do in these assays?
FBW7 activator: inactive; TEAD-YAP block: 49.1; GPR151 ag: inactive; MITF inh: inactive

Results for O=C(c1ccc(-c2nnc(-c3ccccc3)o2)cc1)N1CCOCC1 ?
FBW7 activator: inactive; TEAD-YAP block: 43; GPR151 ag: inactive; MITF inh: inactive

Results for Cc1cccc(C(=O)NC(CC(=O)O)c2ccc(Cl)cc2)c1 (stereo not drawn) ?
FBW7 activator: inactive; TEAD-YAP block: inactive; GPR151 ag: inactive; MITF inh: inactive

Results for COc1cccc2sc(N3CCN(c4nc5ccccc5s4)CC3)nc12 ?
FBW7 activator: inactive; TEAD-YAP block: inactive; GPR151 ag: inactive; MITF inh: inactive

How did Cc1cc(I)cc2c1NC(C(=O)O)C1CC=CC21 (stereo not drawn) do in these assays?
FBW7 activator: inactive; TEAD-YAP block: inactive; GPR151 ag: inactive; MITF inh: inactive

Results for CC(=O)c1cccc(NC(=O)CC2S/C(=N\N=C\c3cccs3)NC2=O)c1 (stereo not drawn) ?
FBW7 activator: inactive; TEAD-YAP block: inactive; GPR151 ag: inactive; MITF inh: inactive

How did O=C(CN1C(=O)NC2(CCCCCC2)C1=O)NCC(F)(F)F do in these assays?
FBW7 activator: inactive; TEAD-YAP block: inactive; GPR151 ag: inactive; MITF inh: inactive

Results for CCC(=O)N(/C=C1\Sc2ccccc2C1=O)c1ccc(C)cc1 ?
FBW7 activator: inactive; TEAD-YAP block: 53; GPR151 ag: inactive; MITF inh: inactive

How did COc1ccc2c(c1)CC(c1nc3ccc(-c4ccnc(N)c4)cc3[nH]1)CO2 (stereo not drawn) do in these assays?
FBW7 activator: inactive; TEAD-YAP block: inactive; GPR151 ag: inactive; MITF inh: inactive

How did CCNc1nc(C)cc(NCc2ccccc2)n1 do in these assays?
FBW7 activator: inactive; TEAD-YAP block: inactive; GPR151 ag: inactive; MITF inh: inactive

What do the screens show for `CC(=O)NC(c1ccccc1Cl)c1ccc2cccnc2c1O` (stereo not drawn)?
FBW7 activator: inactive; TEAD-YAP block: 89.8; GPR151 ag: inactive; MITF inh: inactive

What do the screens show for `COc1cc(/C=C2\C(=O)N(c3cccc(C(=O)O)c3)N=C2C)c(Br)cc1O`?
FBW7 activator: inactive; TEAD-YAP block: inactive; GPR151 ag: inactive; MITF inh: 62

Results for CCOc1ccc(NC(=O)c2oc3ccccc3c2NC(=O)c2ccco2)cc1 ?
FBW7 activator: 2.6; TEAD-YAP block: inactive; GPR151 ag: inactive; MITF inh: inactive

What do the screens show for `CC(C)=CC(=O)Nc1nc(-c2ccc(Cl)cc2)cs1`?
FBW7 activator: inactive; TEAD-YAP block: inactive; GPR151 ag: inactive; MITF inh: inactive

How did OCCNc1c2c(nc3nc4ccccc4n13)CCC2 do in these assays?
FBW7 activator: inactive; TEAD-YAP block: inactive; GPR151 ag: inactive; MITF inh: inactive

How did Oc1ccc(CCNc2nc(Nc3nccc4ccccc34)nc3c2ncn3-c2ccsc2)cc1 do in these assays?
FBW7 activator: inactive; TEAD-YAP block: 66; GPR151 ag: inactive; MITF inh: inactive

What do the screens show for `CSc1nnc(NC(=O)c2ccc(C(C)(C)C)cc2)s1`?
FBW7 activator: inactive; TEAD-YAP block: 32; GPR151 ag: inactive; MITF inh: inactive

How did O=[N+]([O-])c1nn(-c2ccc(Cl)cc2)n(O)c1=Nc1ccc(Cl)cc1 do in these assays?
FBW7 activator: inactive; TEAD-YAP block: inactive; GPR151 ag: inactive; MITF inh: inactive

How did Cc1c(N=Cc2cc(Cl)cc(Cl)c2O)c(=O)n(-c2ccccc2)n1C do in these assays?
FBW7 activator: inactive; TEAD-YAP block: inactive; GPR151 ag: inactive; MITF inh: inactive

Results for Cc1ccc(Oc2ccc(-c3cnc4ccccc4n3)cc2[N+](=O)[O-])cc1C ?
FBW7 activator: 1.9; TEAD-YAP block: inactive; GPR151 ag: inactive; MITF inh: inactive

How did O=c1cc(-c2cccs2)oc2ccc(O)cc12 do in these assays?
FBW7 activator: inactive; TEAD-YAP block: inactive; GPR151 ag: inactive; MITF inh: inactive
